The term AC50 denotes the concentration at which the activity in the assay is half-maximal.

SMILES strings stand for the structures. The source made the active and inactive calls. Rule for the calls: active = hit-call score of the fitted dose curve at least 0.9, where 1 is the maximum; inactive = score below 0.9.

The assay can be described thus: CEETOX_H295R_CORTISOL: CeeTox H295R High-throughput Steroidogenesis Assay for Cortisol (AID 2283438).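 Note: cortisol secreted into medium quantified by LC-MS/MS.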 The note with it: actives raise or lower the signal. The protocol:
CEETOX_H295R is a cell-based, multiplexed-readout assay that uses H295R, a human adrenal gland cell line, with measurements taken at 48 hours after chemical dosing in a 96-well plate.CEETOX_H295R_CORTISOL is one of 23 assay component(s) measured or calculated from the CEETOX_H295R assay. It is designed to make measurements of hormone induction, a form of inducible reporter, as detected with absorbance signals by HPLC-MS-MS technology.Data from the assay component CEETOX_H295R_CORTISOL was analyzed into 1 assay endpoint. This assay endpoint, CEETOX_H295R_CORTISOL, was analyzed with bidirectional fitting relative to DMSO as the negative control and baseline of activity. Using a type of inducible reporter, gain or loss-of-signal activity using HPLC-MS-MS was used to understand synthesis of Cortisol in H295R cell line at 48hr of chemical exposure. To generalize the intended target to other relatable targets, this assay endpoint is annotated to the steroid hormone intended target family, where the subfamily is glucocorticoids.
Cell culture and media preparation procedures were conducted in accordance with OECD Test No. 456 guidelines, with minor modifications. H295R cells (ATCC CRL-2128) were expanded for 5 passages and frozen in batches in liquid nitrogen. Prior to the steroidogenesis assay, H295R cells were thawed and passed at least 4 times. The maximum passage was 10. Cells were maintained in a 1:1 mixture of DMEM/F12 supplemented with 5ml/L ITS+ Premix (BD Bioscience) and 12.5 ml/L Nu-Serum (BD Bioscience). After seeding cells into 96-well plates at 50-60% confluency, cells were allowed to adhere overnight. Prior to chemical testing, culture medium was replaced with 175 uL medium containing 10 uM forskolin to stimulate steroidogenesis for 48 hours. Following prestimulation, forskolin medium was replaced with medium containing test chemical solubilized in DMSO (ensuring a final concentration of 0.1% DMSO). Test chemicals were incubated for 48 hours, then the medium was removed and split into 2 vials containing approximately 75uL each, and stored at -80 C prior to hormone analysis. For steroid quantification, media samples were shipped to OpAns, LLC (Durham, NC) on dry ice, and samples were thawed to room temperature prior to liquid-liquid extraction. Steroid hormones were extracted from media samples using methyl tertbutyl ether (MTBE). An extra derivatization with dansyl chloride was included for estrogen (estrone and estradiol) detection only. Steroid hormones were separated by HPLC, eluted using a reverse phase C18 gradient with electrospray positive ionization, followed by quantification by tandem mass spectrometry (MS/MS). Data were acquired on a MassHunter Workstation Acquisition version B03.01 (Agilent Technologies, Inc.) and processed using MassHunter Quantitative Analysis for QQQ. Accuracy was determined for each hormone analyte from 3 standards to determine upper and lower limits of quantification (ULOQ and LLOQ, respectively) using a 7-point standard curve. Precision and accuracy of the extraction and quantification methods were calculated as the percent relative standard deviation (%RSD) of the spiked standards and percent spiked standard recovered, respectively. The goal was to achieve 100% accuracy (i.e., recover all spiked-in standard at quantification with minimal loss during run time) and good precision (i.e., have %RSD <15% to ensure reproducibility). Test medium was removed following chemical exposure, and cell viability was evaluated in the same wells by MTT. MTT procedures were as follows: after removal of test medium, 500 uL of 0.5 mg/ml of 3-[4,5-dimethylthiazol-2-y]2,5-diphenyltetrazoliumbromide solution was added to the cells. Following a 4-hour incubation at 37 C and 5% CO2 to allow formazan-crystal formation, the MTT solution was removed and blue formazan salt crystals were solubilized using 500uL anhydrous isopropanol with shaking for 20 minutes. […]
On to `CCN(CC)c1ccc(C=O)cc1`, for which the molecule was classed as inactive.

Turning to `Oc1ccc2c(c1)CCC2`, the result was inactive.

As for `OCCC(O)CO` (stereo unspecified), the result was inactive.

Regarding `O=c1[nH]cccc1O`, the result was inactive.

Take `O=C1c2ccccc2C(=O)c2c(Cl)cccc21`: the result was inactive.

With `O=C1C=CC(=O)N1c1ccccc1`, the call was inactive.

With `CN1CN(C)CN(C)C1`, the molecule was classed as inactive.

As to `Cc1cc(O)c(C(C)(C)C)cc1C(C)(C)C`, the outcome was inactive.

In the case of `CC1CCCCC1`, the call was inactive.

Turning to `CCOCOCC`, the molecule was classed as inactive.

Take `N#Cc1ccccc1O`: the molecule was called inactive.

Take `CCN(CC)c1ccc(N=Nc2ccccc2)cc1`: the molecule was classed as inactive.

On to `CCCCCCCCCc1ccc(OCCO)cc1`, for which the call was inactive.

Turning to `C[C@]12CC[C@H]3C(=CCc4cc(O)ccc43)[C@@H]1CCC2=O`, the half-maximal activity concentration (AC50) was 13.7 µM (active).

Turning to `CSc1ccc(O)cc1C`, the molecule was classed as inactive.

As to `CCCCC(CC)COC(=O)c1ccc(N(C)C)cc1` (stereo unspecified), the molecule was called inactive.

With `CCCCCCCCCCCCC[N+](C)(C)Cc1ccccc1`, the result was inactive.

As to `Nc1cccnc1N`, the call was inactive.

On to `CCn1c2ccccc2c2ccccc21`, for which the molecule was classed as inactive.

Take `O=C(c1ccccc1)c1ccc(Cl)cc1`: the result was inactive.

Turning to `Cc1cccc(C)n1`, the outcome was inactive.

These data come from PubChem BioAssay (EPA / NIEHS).
